The full data set covers some 8,800 targets. This sample favours those with a hit. About 0.5% of all pairs of compound and target were hits. Values without a mark were called inactive.

Chain of UniProt P62328 (P62328 whole entry, looked up): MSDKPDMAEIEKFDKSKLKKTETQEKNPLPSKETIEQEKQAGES
Chain of UniProt P04350 (P04350 whole entry, looked up): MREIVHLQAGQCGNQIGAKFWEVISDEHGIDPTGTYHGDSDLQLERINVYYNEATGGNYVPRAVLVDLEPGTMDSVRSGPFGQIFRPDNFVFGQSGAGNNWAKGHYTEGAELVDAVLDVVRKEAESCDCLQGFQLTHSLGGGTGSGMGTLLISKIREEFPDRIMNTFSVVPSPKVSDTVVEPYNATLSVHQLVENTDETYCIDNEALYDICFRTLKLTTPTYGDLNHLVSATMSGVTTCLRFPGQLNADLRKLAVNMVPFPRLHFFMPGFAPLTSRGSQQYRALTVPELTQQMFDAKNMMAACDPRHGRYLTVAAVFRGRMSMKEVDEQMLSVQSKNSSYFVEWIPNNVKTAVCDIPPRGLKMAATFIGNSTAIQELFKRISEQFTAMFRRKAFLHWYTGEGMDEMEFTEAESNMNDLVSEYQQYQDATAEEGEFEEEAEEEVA
Chain of UniProt Q96RT8 (Q96RT8 whole entry, looked up): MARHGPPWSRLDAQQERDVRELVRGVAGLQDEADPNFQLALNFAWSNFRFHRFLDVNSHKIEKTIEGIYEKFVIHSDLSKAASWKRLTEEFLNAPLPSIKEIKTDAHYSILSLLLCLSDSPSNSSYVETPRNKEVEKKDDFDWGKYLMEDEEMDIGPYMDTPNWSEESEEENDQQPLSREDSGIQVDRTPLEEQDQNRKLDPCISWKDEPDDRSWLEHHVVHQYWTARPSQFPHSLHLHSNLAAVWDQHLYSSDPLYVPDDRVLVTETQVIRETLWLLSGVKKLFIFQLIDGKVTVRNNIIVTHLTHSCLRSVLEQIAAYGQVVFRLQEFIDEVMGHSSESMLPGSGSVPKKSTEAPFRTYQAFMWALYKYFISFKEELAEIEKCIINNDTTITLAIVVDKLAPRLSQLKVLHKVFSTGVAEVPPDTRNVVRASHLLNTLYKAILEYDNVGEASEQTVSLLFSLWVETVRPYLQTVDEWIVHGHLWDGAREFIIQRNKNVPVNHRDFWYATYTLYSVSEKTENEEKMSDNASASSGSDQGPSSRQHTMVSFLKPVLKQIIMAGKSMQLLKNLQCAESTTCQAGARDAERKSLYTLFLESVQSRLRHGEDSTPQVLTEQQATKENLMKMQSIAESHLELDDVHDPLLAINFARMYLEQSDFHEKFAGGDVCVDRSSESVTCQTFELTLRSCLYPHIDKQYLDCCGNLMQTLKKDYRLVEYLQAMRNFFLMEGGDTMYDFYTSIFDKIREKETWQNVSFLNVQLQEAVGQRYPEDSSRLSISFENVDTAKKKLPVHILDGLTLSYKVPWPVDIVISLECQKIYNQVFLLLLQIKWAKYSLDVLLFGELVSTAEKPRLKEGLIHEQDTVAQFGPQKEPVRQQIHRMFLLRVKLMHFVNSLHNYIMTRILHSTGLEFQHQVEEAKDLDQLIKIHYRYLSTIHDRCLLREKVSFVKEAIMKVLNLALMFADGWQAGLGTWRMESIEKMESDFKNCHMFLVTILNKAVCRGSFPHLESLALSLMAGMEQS
Chain of UniProt P21580 (P21580 whole entry, looked up): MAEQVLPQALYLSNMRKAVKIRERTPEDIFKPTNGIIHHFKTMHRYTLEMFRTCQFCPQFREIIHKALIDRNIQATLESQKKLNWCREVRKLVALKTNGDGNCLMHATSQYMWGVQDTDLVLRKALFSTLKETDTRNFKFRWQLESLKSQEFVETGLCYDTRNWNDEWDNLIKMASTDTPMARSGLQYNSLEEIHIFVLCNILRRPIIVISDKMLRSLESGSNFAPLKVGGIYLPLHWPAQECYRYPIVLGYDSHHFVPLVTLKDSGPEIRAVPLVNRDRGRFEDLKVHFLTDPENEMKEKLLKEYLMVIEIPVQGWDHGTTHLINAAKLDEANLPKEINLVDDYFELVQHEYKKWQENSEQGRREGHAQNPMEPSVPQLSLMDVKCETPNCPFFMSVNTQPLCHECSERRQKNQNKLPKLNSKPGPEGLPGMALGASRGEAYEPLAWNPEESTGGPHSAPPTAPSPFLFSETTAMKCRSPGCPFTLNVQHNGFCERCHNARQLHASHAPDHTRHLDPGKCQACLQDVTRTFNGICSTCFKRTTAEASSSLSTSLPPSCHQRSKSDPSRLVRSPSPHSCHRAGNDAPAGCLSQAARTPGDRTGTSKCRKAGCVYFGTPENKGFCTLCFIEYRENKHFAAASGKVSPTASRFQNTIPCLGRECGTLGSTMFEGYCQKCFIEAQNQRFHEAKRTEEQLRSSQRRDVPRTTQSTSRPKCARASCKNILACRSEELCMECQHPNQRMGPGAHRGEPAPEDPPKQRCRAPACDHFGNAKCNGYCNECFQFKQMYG
Chain of UniProt Q96BZ9 (Q96BZ9 whole entry, looked up): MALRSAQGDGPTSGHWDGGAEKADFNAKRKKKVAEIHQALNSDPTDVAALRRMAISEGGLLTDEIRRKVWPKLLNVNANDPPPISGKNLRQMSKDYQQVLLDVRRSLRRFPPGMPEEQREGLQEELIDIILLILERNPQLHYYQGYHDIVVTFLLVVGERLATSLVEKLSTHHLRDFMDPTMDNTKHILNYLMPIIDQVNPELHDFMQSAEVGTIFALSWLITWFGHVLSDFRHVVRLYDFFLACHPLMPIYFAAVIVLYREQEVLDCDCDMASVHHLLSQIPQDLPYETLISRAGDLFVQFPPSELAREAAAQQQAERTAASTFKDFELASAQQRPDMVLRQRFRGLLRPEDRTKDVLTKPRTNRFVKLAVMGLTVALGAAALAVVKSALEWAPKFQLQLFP
Chain of UniProt Q5U3C3 (Q5U3C3 whole entry, looked up): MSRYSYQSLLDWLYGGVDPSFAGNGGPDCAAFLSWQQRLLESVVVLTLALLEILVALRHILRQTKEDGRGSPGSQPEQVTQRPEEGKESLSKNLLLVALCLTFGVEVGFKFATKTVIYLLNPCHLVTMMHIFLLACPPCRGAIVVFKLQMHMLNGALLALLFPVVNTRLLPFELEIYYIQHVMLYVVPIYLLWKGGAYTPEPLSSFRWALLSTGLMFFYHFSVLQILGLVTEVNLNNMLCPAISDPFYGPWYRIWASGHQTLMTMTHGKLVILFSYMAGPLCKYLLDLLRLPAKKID
Chain of UniProt Q24JP5 (Q24JP5 whole entry, looked up): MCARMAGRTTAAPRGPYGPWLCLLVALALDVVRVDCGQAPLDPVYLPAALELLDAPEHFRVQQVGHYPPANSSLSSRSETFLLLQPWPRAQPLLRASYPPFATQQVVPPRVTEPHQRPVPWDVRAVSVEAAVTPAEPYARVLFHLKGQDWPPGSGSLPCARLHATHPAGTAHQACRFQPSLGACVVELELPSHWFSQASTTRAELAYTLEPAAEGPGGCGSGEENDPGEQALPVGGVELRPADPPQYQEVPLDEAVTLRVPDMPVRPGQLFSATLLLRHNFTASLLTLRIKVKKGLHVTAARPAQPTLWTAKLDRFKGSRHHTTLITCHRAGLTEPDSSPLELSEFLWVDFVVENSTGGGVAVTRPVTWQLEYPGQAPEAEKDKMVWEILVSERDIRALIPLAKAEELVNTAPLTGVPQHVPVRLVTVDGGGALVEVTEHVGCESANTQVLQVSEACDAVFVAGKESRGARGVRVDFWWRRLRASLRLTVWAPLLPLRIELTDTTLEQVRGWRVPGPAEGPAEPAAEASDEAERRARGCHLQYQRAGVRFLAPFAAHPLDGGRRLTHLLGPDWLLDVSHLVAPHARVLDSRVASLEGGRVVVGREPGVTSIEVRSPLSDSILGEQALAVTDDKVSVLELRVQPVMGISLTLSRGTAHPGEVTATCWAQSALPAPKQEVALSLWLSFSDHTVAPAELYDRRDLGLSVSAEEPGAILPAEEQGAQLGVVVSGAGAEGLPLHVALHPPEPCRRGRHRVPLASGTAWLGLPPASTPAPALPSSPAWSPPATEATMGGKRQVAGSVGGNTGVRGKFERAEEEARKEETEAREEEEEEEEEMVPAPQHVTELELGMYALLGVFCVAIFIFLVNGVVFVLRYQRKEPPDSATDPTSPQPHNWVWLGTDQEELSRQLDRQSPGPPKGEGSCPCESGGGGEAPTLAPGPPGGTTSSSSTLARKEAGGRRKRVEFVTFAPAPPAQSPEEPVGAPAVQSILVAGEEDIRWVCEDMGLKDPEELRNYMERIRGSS
Chain of UniProt Q8NDZ6 (Q8NDZ6 whole entry, looked up): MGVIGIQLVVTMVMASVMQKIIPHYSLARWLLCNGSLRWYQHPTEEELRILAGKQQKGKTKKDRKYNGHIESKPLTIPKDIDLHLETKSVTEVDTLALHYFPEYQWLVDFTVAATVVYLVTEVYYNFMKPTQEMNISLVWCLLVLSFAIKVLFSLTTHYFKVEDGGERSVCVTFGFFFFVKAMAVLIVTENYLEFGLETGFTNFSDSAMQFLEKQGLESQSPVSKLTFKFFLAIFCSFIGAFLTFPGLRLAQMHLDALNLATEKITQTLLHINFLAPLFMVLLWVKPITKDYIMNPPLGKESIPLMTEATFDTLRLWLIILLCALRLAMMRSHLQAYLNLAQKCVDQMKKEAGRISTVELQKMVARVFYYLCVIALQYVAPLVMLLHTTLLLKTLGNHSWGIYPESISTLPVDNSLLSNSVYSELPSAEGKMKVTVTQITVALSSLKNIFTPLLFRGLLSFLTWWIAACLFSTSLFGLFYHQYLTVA
Chain of UniProt Q9NRX6 (Q9NRX6 whole entry, looked up): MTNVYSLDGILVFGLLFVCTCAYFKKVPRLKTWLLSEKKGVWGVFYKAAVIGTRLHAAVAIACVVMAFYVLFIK
Chain of UniProt Q96LJ8 (Q96LJ8 whole entry, looked up): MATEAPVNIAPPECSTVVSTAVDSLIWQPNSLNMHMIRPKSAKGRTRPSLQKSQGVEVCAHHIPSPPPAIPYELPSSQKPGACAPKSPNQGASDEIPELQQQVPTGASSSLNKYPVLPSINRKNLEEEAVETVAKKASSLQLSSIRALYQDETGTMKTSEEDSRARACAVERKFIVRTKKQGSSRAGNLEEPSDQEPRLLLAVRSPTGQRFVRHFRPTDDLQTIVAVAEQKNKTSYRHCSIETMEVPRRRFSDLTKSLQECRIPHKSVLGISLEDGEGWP

Compound in the test: C[C@@H](Oc1cc(-c2cnn(C3CCNCC3)c2)cnc1N)c1c(Cl)ccc(F)c1Cl [crizotinib]
As to the kind of experiment: log2 fold change, soluble protein after heating vs DMSO (PISA); higher = thermal stabilisation; K562 lysate, 10 uM; active = over 0.2 and 3.5 SD of the protein, either way, in both replicates (recomputed). An outline of the steps:
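K562 pellets were dounce-homogenised in PBS pH 7.4 with 1 mM MgCl2, and the crude extract at 1 mg/mL protein was treated with 10 μM compound for 30 min. Aliquots were heated for 3 min across 48°C-58°C, pooled, and brought to 0.5% NP-40 at 4°C; soluble protein was the supernatant after 21,000xg for 90 min. Soluble protein was quantified by TMTpro 16plex LC-MS/MS with channel sums equalised, and reported as log2 fold change in thermal stability against DMSO controls, with values from duplicates.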
For the target TMEM132A isoform 2 (UniProt Q24JP5), the log2 fold change was -0.237. On to UBIAD1 (UniProt Q9Y5Z9), for which the log2 fold change was -0.048.

Consider TMEM161B (UniProt Q8NDZ6), for which the log2 fold change was 0.007. For TK1 (UniProt K7ERV3), the log2 fold change was 0.075.

As for TUBB4A (UniProt P04350), the log2 fold change was -0.001. The figure for TUBGCP5 (UniProt Q96RT8) is -0.064; for UBXN10 (UniProt Q96LJ8) it is 0.02; for UCHL5 (UniProt Q5LJA9) it is -0.036. Take TNFAIP3 (UniProt P21580): the log2 fold change was -0.013.

As for TUBB6 (UniProt K7ES63), the log2 fold change was -0.277.

TRPM4 (UniProt Q8TD43): the log2 fold change is 0.055. For the target TFAP4 (UniProt Q01664), the log2 fold change is 0.009. Take TMEM164 (UniProt Q5U3C3): the log2 fold change is -0.03. For TTLL12 (UniProt V9GY16), the log2 fold change is 0.072. For TPM3 isoform 3 (UniProt P06753), the log2 fold change is 0.095. For TXNIP (UniProt Q9H3M7) the value was -0.045; for TMSB4X (UniProt P62328), 0.015; for TNKS (UniProt O95271), -0.031. On to TJP1 (UniProt G3V1L9), for which the log2 fold change was 0.068. For TMEM167B (UniProt Q9NRX6) the value was 0.006; for TFPI (UniProt P10646), 0.036. Consider TPM1 isoform 4 (UniProt P09493), for which the log2 fold change was 0.001. Consider TBC1D20 isoform 3 (UniProt Q96BZ9), for which the log2 fold change was -0.066.

Values taken from the supplement of paper PMC10849652.
